# A selection: hits, their analogues and other compounds. The true share with any hit is near 1.5%.
# 3CLpro inhibitor – SARS-CoV 3CLpro protease inhibition; P0C6X7; recombinant SARS-CoV 3CLpro, quenched FRET peptide cleavage; inhibition, % at 6 µM; 0.14% of 290,000 active; in the data active = inhibition above about 12%
# RecA splice inh – inhibitors of M. tuberculosis RecA intein splicing | 0.75% of 290,000 active | P9WHJ3 | inhibition, % (concentration not given with the values) | cell-free RecA intein splicing, fluorescence; in the data active = inhibition above about 30%;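 also: 0% = vehicle wells and 100% = reference inhibitor control wells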
# CCHFV vOTU inh – blocks the CCHF virus ovarian tumor domain protease | CCHFV vOTU protease, Pep-AMC fluorescence | inhibition, % at 11.5 µM | 0.55% of 370,000 active; in the data active = inhibition above about 30%; also: 0% = vehicle wells with enzyme and 100% = no enzyme wells
# DUSP3 inh – blocks human VHR1 dual specificity phosphatase | recombinant VHR phosphatase, pNPP absorbance | inhibition, % at 13.3 µM | 0.52% of 290,000 active; in the data active = inhibition above about 50%
# Target sequence (P51452 whole entry, looked up): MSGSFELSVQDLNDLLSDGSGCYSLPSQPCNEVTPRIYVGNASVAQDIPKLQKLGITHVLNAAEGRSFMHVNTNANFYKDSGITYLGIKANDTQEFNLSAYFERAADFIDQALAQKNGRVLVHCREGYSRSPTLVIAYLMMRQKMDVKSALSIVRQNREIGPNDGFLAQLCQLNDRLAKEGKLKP
# Starred values were filed as active, the others as inactive; . = not tested or not shown.
SMILES,3CLpro inhibitor,RecA splice inh,CCHFV vOTU inh,DUSP3 inh
O=C1NN(c2cccc(Br)c2)C(=O)/C1=C\c1ccc(N2CCOCC2)cc1,0.8,-1.5,.,52.6*
O=c1c2ccccc2nc2n1CCC2,5.6,50.6*,12.6,42.5
COc1ccc(CN2CCC(CNC(=O)Nc3ccc(Cl)cc3)CC2)cc1,.,.,-4.5,.
CC1CCCCN1CCCNC(=O)c1ccc(Br)cc1 (stereo not given),-4.6,2.1,-3.4,57.6*
CC(C)CC(=O)N1CCN(c2ccc([N+](=O)[O-])c(NCc3ccccc3)c2)CC1,2.2,7.3,30.9*,.
Cc1nn(C(=O)c2cccnc2)c(C)c1Sc1ccc(Br)cc1,5.2,43.8*,.,14.0
COC(=O)CN(c1ccc(F)cc1)S(=O)(=O)c1ccccc1,-1.5,0.3,8.7,2.3
COc1cc(S(=O)(=O)n2ccc(C)n2)c(C)cc1C,.,.,-14.9,.
COc1ccc(-c2cc(C#N)nc(Cl)n2)cc1,-7.2,40.5*,3.8,13.8
COC(=O)[C@]12C[C@H](CC(=O)N3CCN(C(=O)C4CC4)CC3)C(=O)N(CCc3ccc(OC)c(OC)c3)C1=C[C@H](C(C)C)O[C@@H]2C1CC1,.,.,-2.7,.
COc1cc2ccnc(Cc3cccc(OC)c3OC)c2cc1OC,2.2,6.4,3.0,15.8
COc1ccc(C(=O)NC(Cc2ccccc2)c2ccc3c(c2)OCCCO3)cc1 (stereo not given),11.6,3.8,-2.3,2.0
O=C(c1ccc(NS(=O)(=O)c2ccc(F)cc2)cc1)N1CCOCC1,.,-2.5,33.1*,.
COc1cccc(CN2CCN(Cc3ccccc3C(F)(F)F)CC2)c1,1.8,1.2,0.4,20.4
CN(Cc1ccccc1)C(=O)c1cn(C)c2ccc(S(=O)(=O)N3CCCC3)cc2c1=O,-4.5,-2.0,4.7,51.2*
Cc1ccc(F)c(S(=O)(=O)NC(=O)C2(C)CCN2C(=O)c2cccc3ccccc23)c1 (stereo not given),.,.,-4.8,.
COc1ccc(OC(=O)COc2cccc(C)c2)cc1,-1.6,4.6,-3.1,16.5
COc1ccc(-n2ncc3c2CC(C)(C)CC3NC(=O)CCCN2CCCC2=O)cc1 (stereo not given),-1.7,3.0,-8.7,56.8*
Cc1ccc(S(=O)(=O)N2C(=O)CCC2C(=O)N2CCCCC2)cc1 (stereo not given),3.2,-1.4,-6.5,52.0*
COc1cc(OC)cc(C(=O)N2CCN(C(=O)c3cccs3)CC2)c1,-2.4,-1.1,-6.9,57.6*
NC(=O)c1c(N)[nH]c(C(=O)c2ccccc2)c1-c1ccc2c(c1)OCO2,.,.,1.4,.
COc1ccc(NC(=S)NC(NC(=O)CCl)C(Cl)(Cl)Cl)c([N+](=O)[O-])c1 (stereo not given),3.0,55.0*,.,-5.0
COc1ccc(NC(=O)CN(C)C(=O)c2cccc3ccccc23)cc1,.,1.6,0.7,.
COc1ccccc1S(=O)Cc1ccc(C(=O)NCCc2ccc(Cl)cc2)o1 (stereo not given),2.0,.,.,8.2
COc1ccc(CC(=O)NC2CC2)cc1OC,-3.3,7.6,-18.1,53.0*
SMILES,3CLpro inhibitor,RecA splice inh,CCHFV vOTU inh,DUSP3 inh
CCOc1cccc(/C=N/NC(=O)c2cccnc2)c1O,-4.8,-1.6,-7.8,51.5*
CSc1nc2sc3c(c2c(=O)n1C)CCC3,2.2,-0.7,-9.5,-3.8
O=C1C(=Cc2cn(-c3ccccc3)nc2-c2ccc(OCc3ccccc3F)cc2)SC(=S)N1CCS(=O)(=O)O,.,.,28.1,.
O=C(CN1C(=O)NC2(CCOc3ccccc32)C1=O)NCC(F)(F)F (stereo not given),1.6,0.5,2.3,5.1
CCOc1cc(NC(=S)NCC(C)C)c(OCC)cc1NC(=O)c1ccco1,2.1,-1.4,8.9,51.3*
O=S(=O)(c1ccc(F)cc1)c1snnc1-c1ccccc1,1.0,69.3*,3.4,-2.6
COc1ccc(CCN(Cc2cccs2)S(=O)(=O)c2ccc(C)c(C)c2)cc1OC,.,.,7.8,.
CCOc1ccc(-c2[nH]nc3c2C(c2ccc4c(c2)OCO4)C(C#N)=C(N)O3)cc1OC (stereo not given),4.5,60.5*,11.4,5.0
O=C1OCC2OC(O)C(O)C(O)C2OC(=O)c2cc(O)c(O)c(O)c2-c2c(O)c(O)c3oc(=O)c4c(c(O)c(O)c5oc(=O)c2c3c54)-c2c1cc(O)c(O)c2O (stereo not given),.,.,.,121.4*
O=C(OCC(=O)N1CCCc2ccccc21)c1ccc(Br)o1,-2.6,-1.5,5.6,6.4
O=C(N/N=C/c1c(O)n(C2CCCCC2)c(=S)[nH]c1=O)c1ccccc1O,6.1,36.9*,20.1,-57.5
Cc1ccc(NC(=O)c2cc(=O)c3ccccc3o2)c(C)c1,1.3,-0.1,3.6,57.9*
O=C(N/N=C/c1ccc(OC(=O)c2ccc3c(c2)OCO3)cc1)c1cncc(Br)c1,-2.0,-1.6,4.4,50.8*
CCC(=O)c1ccc(OC(=O)c2cccs2)cc1,-0.6,31.9*,3.4,.
Nc1nc(CSCc2ccccc2)nc(N2CCOCC2)n1,3.7,1.0,-0.8,20.4
O=[N+]([O-])c1cc(/C=N/O)ccc1SCc1ccccc1Cl,2.8,-1.8,3.2,52.7*
COc1ccc(OC)c(/C=N/NC(=O)CSc2cc(C)nc3c(OC)cccc23)c1,2.5,11.7,-50.0,53.0*
COc1ccc(N(C(=O)c2cccnc2)S(=O)(=O)c2ccc(F)cc2)cc1,-2.8,7.3,-5.6,52.8*
COC(=O)c1cc(-c2ccccc2)c(=O)n2c1CCC2,.,.,-4.0,.
CC(=O)C(Sc1ccc2nnc(-c3ccc(F)cc3)n2n1)C(C)=O,1.4,-1.8,3.4,25.2
COc1cc(NS(=O)(=O)c2ccc(NC(=O)/C(=C/c3ccccc3Cl)NC(=O)c3ccccc3)cc2)nc(OC)n1,5.3,4.0,12.6,7.6
O=C(COC(=O)c1ccccn1)Nc1ncc(C(F)(F)F)cc1Cl,-3.0,-0.4,0.8,1.5
O=C(Nc1cccc([N+](=O)[O-])c1)NC1CCCCN(Cc2cccc(Cl)c2)C1=O (stereo not given),.,.,1.6,.
NS(=O)(=O)c1ccc(Nc2nc(-c3ccc(O)cc3)cs2)cc1,-2.0,2.4,2.2,-11.2
CC(=O)c1ccc(NC(=O)C(C)Sc2nnc3ccccn23)cc1 (stereo not given),.,.,-7.3,.
COc1cc(C(=O)N(Cc2ccccc2)c2cccc(C)c2)ccc1OCC(=O)N1CCOCC1,.,.,29.3,.
O=C(O)CCNc1cc(N2CCN(C(=O)c3ccco3)CC2)c2noc3c2c1C(=O)c1ccccc1-3,-4.5,21.1,54.5*,25.9
O=c1c2ccccc2nc(/C=C/c2cccnc2)n1CCc1ccccc1,5.9,42.9*,9.0,13.8
Nc1nc(N2CCCCC2)nc(N2CCCCC2)n1,0.5,-0.7,7.5,51.6*
CC(Sc1nncs1)C(=O)Nc1ccc(S(=O)(=O)Nc2ncccn2)cc1 (stereo not given),.,.,13.6,.
